High-throughput results (PubChem BioAssay)
ATXN2 expr inh: reduces ATXN2 reporter expression in HEK-293 cells | HEK-293 ATXN2-luciferase reporter, luminescence, 24 h | Potency, µM (highest dose often 57 µM), actives largely listed as inhibitors | hit rate 0.72% among 360,000; further: nearly all actives have a fitted effect of over 55% in size
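ATXN2-luciferase reporter cells (luciferase flanked by upstream and downstream ATXN2 gene portions) were treated 24 h at 37 °C with compounds at up to 57 uM. SteadyGlo luminescence gave expression; GF-AFC fluorescence gave viability.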
IL1B secr inh: inhibitors of inflammasome signaling (IL-1 beta secretion). activity change, % at 57.5 µM. hit rate 4.7% among 360,000. THP-1 LPS/ATP IL-1B secretion, AlphaLISA, 16 h; hits give low values; in the data active means activity change below about -50%; inconclusive means mostly about -30% to -49%
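THP-1 cells pretreated 1 hr with compounds (up to 57.5 uM final), then stimulated with LPS (250 ng/mL final) plus ATP (1.25 mM final); secreted IL-1B measured by AlphaLISA after 16 hr, decreased signal indicating inhibition.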
HepG2 tox: counter-screen for TGF-b inhibitors: cytotoxicity in HepG2 cells; HepG2 CAGA-GFP viability, ATP luminescence, 18 h; hit rate 0.76% among 410,000; Potency, µM (doses to about 46.1 µM), most hits filed as cytotoxic; AID 588856
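CellTiter-Glo luminescence gave cytotoxicity after 18 hours at 37 degrees C. The cells were HepG2 CAGA-GFP in 1% FBS DMEM, stimulated with 500 pg/mL TGF-beta after compound addition. %Activity was normalised to no-cell wells (complete cell-killing) and DMSO (no toxicity), and curves were fitted and classified.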
S2 tox: cell viability loss in ATXN counter-screen. S2 cells (HEK-293 line with an ATXN2-luciferase reporter) viability, CellTiter-Fluor protease fluorescence, 24 h. Potency, µM (titrated, usually from 56.7 µM), usual class: cytotoxic. hit rate 0.49% among 400,000. AID 651635; further: nearly all actives have a fitted effect of over 40% in size
TGFb inhibitor: blocks TGF-b signaling; HepG2 CAGA-GFP TGF-b/SMAD3 reporter, GFP fluorescence, 18 h; TGF-beta stimulated, 500 pg/mL final; Potency, µM (top dose mostly 46.1 µM), usual class: inhibitors; hit rate 1.2% among 410,000; further: nearly all actives have a fitted effect of over 65% in size
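Inhibition was scored as loss of TGF-beta-induced (500 pg/mL final, 18 hours, 37 degrees C) GFP in HEPG2 cells carrying a CAGA-GFP reporter, in DMEM with 1% FBS. Well GFP was summed per cell; Activity was normalised to unstimulated and stimulated DMSO wells, then concentration-response fitting.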
Each line names hits and unclear results; the compound was inactive in the other large screens. An excerpt weighted towards active compounds, which were near 5.7% of everything screened. Unless noted, the call rests on the fitted dose curve; in most records, active means well fitted curve in the direction sought with a large enough effect; inconclusive means small, poorly fitted or top-dose-only effect, or another doubt; inactive means no such curve, though single readings can be large; an effect the other way counts as inactive or inconclusive.

CC(NC(=O)CN(c1cccc(C(F)(F)F)c1)S(=O)(=O)c1ccc(Cl)c([N+](=O)[O-])c1)c1ccccc1 (stereo unspecified)	ATXN2 expr inh inconclusive, IL1B secr inh -91, S2 tox inconclusive, TGFb inhibitor inconclusive
Cc1ccccc1OCCOCCN1CCCCCC1	IL1B secr inh -52
CCOC(=O)[C@@H](N)CCC(=O)N[C@@H](CSCc1ccccc1)C(=O)N[C@@H](C(=O)OCC)c1ccccc1	none (no result: IL1B secr inh, HepG2 tox, S2 tox, TGFb inhibitor)
Cc1cccnc1C(NC(=O)C1CCN(CCCc2ccccc2)CC1)c1ccc(Cl)cc1 (stereo unspecified)	ATXN2 expr inh inconclusive, IL1B secr inh -57, HepG2 tox 11µM, S2 tox inconclusive, TGFb inhibitor inconclusive
CCn1nc(C)c(CN2Cc3ccccc3OC(c3ccccc3OC)C2)c1C (stereo unspecified)	none (no result: ATXN2 expr inh, IL1B secr inh, HepG2 tox, TGFb inhibitor)
Cc1cccc(N2CCN(C(=O)C3CCCN(S(=O)(=O)c4cccc5nsnc45)C3)CC2)c1C (stereo unspecified)	none (no result: IL1B secr inh)
CCOC(=O)CN1C(=O)S/C(=C/c2ccc(N3CCCCC3)o2)C1=O	none
CCOC(=O)CN1C(=O)S/C(=C\c2ccc(-c3ccc(C(=O)O)c(Cl)c3)o2)C1=O	IL1B secr inh inconclusive
O=C(CCCN1C(=O)/C(=C/c2ccccc2Cl)SC1=S)NCCCN1CCOCC1	IL1B secr inh -104, S2 tox inconclusive, TGFb inhibitor inconclusive
CC(=O)Nc1ccc(NC(=O)C2(C)Cc3c(-c4ccc(NC(C)=O)cc4)ccnc3O2)cc1 (stereo unspecified)	none
O=C(c1cccc(F)c1)N1CCN(c2cc(N3CCCCC3)c(F)cc2[N+](=O)[O-])CC1	IL1B secr inh -74
O=C(Cn1cnc([N+](=O)[O-])c1)Nc1cc(Oc2ccc(Cl)cc2Cl)cc([N+](=O)[O-])c1	ATXN2 expr inh inconclusive, IL1B secr inh -58, TGFb inhibitor inconclusive
CC(C)c1ccccc1OCCNC(=O)c1cncc(Br)c1	IL1B secr inh -65.6
COc1ccccc1NS(=O)(=O)c1cccc(N=C2N=C(N)c3ccccc32)c1	IL1B secr inh -66.2, S2 tox inconclusive, TGFb inhibitor inconclusive (no result: ATXN2 expr inh)
COc1ccc2[nH]cc(/C=C/C(=O)c3ccccc3)c2c1	IL1B secr inh -104, TGFb inhibitor inconclusive (no result: S2 tox)
COc1cc(C=O)ccc1O	none (no result: IL1B secr inh, HepG2 tox, TGFb inhibitor)
CC(Nc1nc(Nc2ccc(F)cc2)nc(SCC(N)=O)n1)c1ccccc1 (stereo unspecified)	IL1B secr inh -60
Cc1ccc2cc(CCNS(=O)(=O)c3ccc(Cl)cc3)c(=O)[nH]c2c1C	IL1B secr inh -79
COc1cc(/C=C/C(=O)CC(=O)/C=C/c2ccc(O)c(OC)c2)ccc1O	ATXN2 expr inh inconclusive, IL1B secr inh -69, TGFb inhibitor inconclusive
O=C1C(Cl)=C(NCc2ccco2)C(=O)c2ccccc21	IL1B secr inh -95, S2 tox inconclusive, TGFb inhibitor 11µM
CC1CN(CC(O)COC(c2ccc(Cl)cc2)c2ccc(Cl)cc2)CC(C)O1 (stereo unspecified)	ATXN2 expr inh inconclusive, HepG2 tox 16µM, S2 tox inconclusive, TGFb inhibitor inconclusive
O=C(O)CCCCCN1C(=O)/C(=C\c2ccncc2)SC1=S	IL1B secr inh -99.3
COc1ccc2c(c1)CCc1c(C(=O)Nc3c(C)nn(Cc4c(Cl)cccc4Cl)c3C)noc1-2	none (no result: IL1B secr inh)
COc1ccccc1OCCn1c(C(C)O)nc2ccccc21 (stereo unspecified)	none
CCN1CCCC1CN(Cc1cc2ccc(C)cc2[nH]c1=O)C(=S)Nc1ccc(OC)cc1 (stereo unspecified)	IL1B secr inh -106, HepG2 tox 13µM, S2 tox inconclusive, TGFb inhibitor inconclusive
CC(C)n1cnc2c(Nc3ccc(F)c(Cl)c3)nc(NCCO)nc21	S2 tox inconclusive, TGFb inhibitor inconclusive
Cc1nnc(SCC(=O)Nc2ccc(O)cc2)c2ccccc12	IL1B secr inh -98
N#CC1(C#N)COC23CCCCC2C1(C#N)C(=N)O3 (stereo unspecified)	IL1B secr inh -53.0
CCOc1ccccc1NC(=O)c1cn(C2CCCC2)c(=O)c2c1c1ccccc1n2C	none (no result: ATXN2 expr inh, IL1B secr inh, S2 tox)
CCc1nc(OCCN(CC)CC)c2oc3ccccc3c2n1	none
COc1ccc(CNC(=O)Cc2c(C)c3cc4c(C)coc4c(C)c3oc2=O)cc1OC	none (no result: ATXN2 expr inh, IL1B secr inh, S2 tox)
CO/N=C/c1c(-c2ccc(Cl)cc2)nc2cc(C)ccn12	IL1B secr inh -52
Cc1ccc(-c2cn(-c3ccc(Cl)cc3)c(S(=O)(=O)CC(=O)Nc3ccccc3)n2)cc1	S2 tox inconclusive, TGFb inhibitor inconclusive (no result: IL1B secr inh)
Cc1ccc(OC(=O)c2cc(-c3ccc4c(c3)OCCO4)on2)c(C)c1	none (no result: ATXN2 expr inh, IL1B secr inh, S2 tox)
O=C(NCCN1CCCC1)c1ccccc1Cl	none
